HepG2 viability = qHTS for Inhibitors of TGF-b: Cytotox Counterscreen. HepG2 CAGA-GFP viability, ATP luminescence, 18 h. Potency, µM (doses to about 46.1 µM), for the others: at the top dose activity change, negative = cytotoxicity, usual class: cytotoxic. hit rate 0.76% among 410,000
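CellTiter-Glo luminescence gave cytotoxicity after 18 hours at 37 degrees C. The cells were HepG2 CAGA-GFP in 1% FBS DMEM, stimulated with 500 pg/mL TGF-beta after compound addition. %Activity was normalised to no-cell wells (complete cell-killing) and DMSO (no toxicity), and curves were fitted and classified.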
TDP1 cell CPT = qHTS for Inhibitors of human tyrosyl-DNA phosphodiesterase 1 (TDP1): qHTS in cells in presence of CPT; hit rate 12% among 420,000; chicken DT40 Tdp1-/-;hTDP1 cells + 20 nM CPT, ATP luminescence, 48 h; Potency, µM (highest dose often 46.2 µM), inactives show top-dose activity change, negative = growth inhibition, hits mostly inhibitors; AID 686979, 2013; also: % is scaled to controls: 0 for no effect and ±100 for the full control effect; nearly all actives have a fitted effect of over 55% in size
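Chicken DT40 Tdp1-/- cells stably complemented with human TDP1 were seeded at 400 cells/well in medium containing 20 nM camptothecin, exposed to pin-transferred compounds, and grown at 37 °C for at least 48 hr. Viability was read as ATP luminescence.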
TGFb inhibitor = qHTS for Inhibitors of TGF-b; AID 588855, 2011; HepG2 CAGA-GFP TGF-b/SMAD3 reporter, GFP fluorescence, 18 h; TGF-beta stimulated, 500 pg/mL final; Potency, µM (series often up to 46.1 µM), for inactives: top-dose activity, negative = inhibition, hits mostly inhibitors; hit rate 1.2% among 410,000; also: % is scaled to controls: 0 for no effect and ±100 for the full control effect; nearly all actives have a fitted effect of over 65% in size
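First, reporter cells (HEPG2 CAGA-GFP) rested 2 h at 37 degrees C. Next, compounds were pinned in and TGF-beta added to 500 pg/mL final. After 18 h, GFP was imaged per cell and summed per well.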
ATXN viability = Viability Counterscreen for Primary qHTS for Inhibitors of ATXN expression | S2 cells (HEK-293 line with an ATXN2-luciferase reporter) viability, CellTiter-Fluor protease fluorescence, 24 h | Potency, µM (doses to about 56.7 µM), usual class: cytotoxic | hit rate 0.49% among 400,000; also: nearly all actives have a fitted effect of over 40% in size
ATXN2 expr inh = Primary qHTS for Inhibitors of ATXN expression. HEK-293 ATXN2-luciferase reporter, luminescence, 24 h. AID 1745845, 2022. Potency, µM (series often up to 57 µM), for inactives: at the top dose activity change, negative = inhibition, most hits filed as inhibitors. hit rate 0.72% among 360,000; also: % is scaled to controls: 0 for no effect and ±100 for the full control effect; nearly all actives have a fitted effect of over 55% in size
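qHTS (up to 57 uM final) was run with 24 h compound exposure of reporter cells at 37 °C. Each well was multiplexed: SteadyGlo luminescence measured ATXN2-luciferase expression after a fluorogenic Gly-Phe-AFC viability readout (25 uM final).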
TDP1 cell noCPT = qHTS for Inhibitors of human tyrosyl-DNA phosphodiesterase 1 (TDP1): qHTS in cells in absence of CPT. DT40 Tdp1-/- hTDP1 cells, no CPT, ATP luminescence, 48 h. Potency, µM (series often up to 46.2 µM), without a hit: at the highest dose activity change, negative = growth inhibition, hits mostly inhibitors. hit rate 15% among 420,000. AID 686978, 2013; also: % is scaled to controls: 0 for no effect and ±100 for the full control effect; nearly all actives have a fitted effect of over 55% in size
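No-CPT arm: Tdp1-/-;hTDP1 DT40 cells (400/well) plus compounds, incubated ≥48 hr at 37 °C. Readout CellTiter-Glo luminescence.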
Starred values were filed as active, the others as inactive; i = inactive; ? = inconclusive; . = not tested or not shown. This is a sample that favours compounds with a hit; in the whole collection about 17% have one here. Calls follow the shape of the dose curve; as a rule, active = well fitted curve in the direction sought with a large enough effect; inconclusive = small, poorly fitted or top-dose-only effect, or another doubt; inactive = no such curve, though single readings can be large; an effect the other way counts as inactive or inconclusive. Potency is read from the fitted curve at half-maximal effect.

SMILES	HepG2 viability	TDP1 cell CPT	TGFb inhibitor	ATXN viability	ATXN2 expr inh	TDP1 cell noCPT
CNC1C(O)C(O)C(CO)O[C@H]1OC1C(O[C@@H]2C(O)C(O)[C@@H](N=C(N)N)C(O)C2N=C(N)N)OC(C)[C@]1(O)C=O (stereo not given in full)	.	-1%	.	.	.	-10%
COCCNC(=O)C1CCC(CNS(=O)(=O)c2ccc3c(c2)CC(C)N3C(=O)C2CC2)CC1 (stereo not given)	15%	-6%	7%	i	16%	-1%
CCc1cc(C(=O)Nc2sc(C)c(CC)c2C#N)no1	-22%	-15%	-5%	.	.	-22%
O=C1C2CCCCN2C(=O)N1CCN1CCN(c2ccc([N+](=O)[O-])cc2)CC1 (stereo not given)	-29%	-24%	?	i	-4%	?
CC(C)=CC(=O)OCc1csc(CC(=O)Nc2ccccc2C)n1	9%	-22%	20%	i	-4%	11%
OC[C@@H]1CN(CCc2ccccc2)C[C@H](n2cnc3c(NCc4ccc(F)cc4)ncnc32)O1	1%	?	?	?	-25%	?
CCc1ccc(Nc2n[n+](-c3ccccc3)c(-c3cc(OC)c(OC)cc3Br)s2)cc1	-11%	16µM*	-20%	i	-10%	?
Cc1nn(C)c(Oc2cccc(Cl)c2)c1C#N	-8%	?	6%	i	.	23µM*
CN(CCN(C)C(=O)c1[nH]cnc1C(=O)Nc1ccccc1)C(=O)c1[nH]cnc1C(=O)Nc1ccccc1	-2%	-3%	13%	i	10%	?
Cc1ccc(C(=O)OCC(=O)NC2CC2)cc1S(=O)(=O)N1CCOCC1	-1%	2%	0%	i	8%	23%
Cc1ncc(CO)c2cc(C(=O)Nc3ccccc3Cl)c(=Nc3cccc(C(N)=O)c3)oc12	0%	-14%	-3%	i	5%	-4%
COc1ccc(Nc2nnc(-c3ccc(C)c(S(N)(=O)=O)c3)c3ccccc23)cc1	16%	18µM*	?	i	-9%	18µM*
CCn1cc(C(=O)NCc2ccc3c(c2)OCO3)c(=O)c2cc(S(=O)(=O)N(C)C)ccc21	-26%	?	-1%	i	-7%	18µM*
O=C(O)c1ccc(-n2ncc(Cl)c(Cl)c2=O)cc1	-2%	6.5µM*	-3%	?	.	5.8µM*
C[C@@H]1CN([C@@H](C)CO)C(=O)c2cc(C#CC3CCCCC3)cnc2O[C@@H]1CN(C)S(=O)(=O)c1ccc(F)cc1	-21%	16µM*	?	20µM*	?	15µM*
CC(=O)Nc1ccc(S(=O)(=O)N(C)Cc2ccccc2)cc1	-7%	-2%	11%	i	0%	3%
O=C(CSc1nc2ccccc2o1)Nc1nc2c(s1)CCCC2	-18%	?	?	i	.	15µM*
CCC(=O)O[C@]1(C(=O)CO)CC[C@H]2[C@@H]3CCC4=CC(=O)CC[C@]4(C)[C@@H]3CC[C@@]21C	.	.	.	.	4%	.
Cc1ccc(S(=O)(=O)N2CCN(C(=O)COC(=O)/C=C/c3ccccc3)CC2)c(C)c1	-12%	16µM*	-16%	i	-28%	-28%
O=C(CSc1nc2c(c(=O)n1-c1ccccc1)SCC2)N1CCN(c2ccccc2)CC1	-18%	18µM*	-5%	i	-18%	?
CCOc1ccc(N(CC)S(=O)(=O)N2CCCC(C(=O)NCc3ccccc3OCC)C2)cc1 (stereo not given)	-11%	?	?	.	.	16µM*
Cc1ccc(NC(=O)c2c(C)oc3ccc(O)c(CN4CCCCCC4)c23)c(C)c1	-31%	9.2µM*	?	.	.	6.5µM*
O=C(CCN1C(=O)/C(=C/c2ccc(F)cc2)SC1=S)NNC(=O)c1cccnc1	-2%	?	-1%	?	1%	9.2µM*
COc1cc2[nH]c(=O)n(CCCC(=O)N3CC=C(c4ccccc4)CC3)c(=O)c2cc1OC	-6%	?	?	i	-9%	21µM*
COc1c(C)cc(C(=O)C2CCCN(Cc3cccc4nccnc34)C2)cc1C (stereo not given)	-39%	?	?	i	.	16µM*

Screens: PubChem, National Center for Advancing Translational Sciences (NCATS)
